# From ChEMBL document CHEMBL4513146, “CO-ADD screening of Karazin Kharkiv National University (Ukraine) compounds”
# Potency and affinity values are given separately.
# System: Klebsiella pneumoniae
# Conditions: Concentration 32 ug.mL-1;; ASSAY_TEST Inhibition of Bacterial Growth; detection method Absorption (OD600); MEDIA CAMHB; plate type 384well; NBS; CORNING #3640; time 18 hr
row,Structure (SMILES),Inhibition [%]
1,CCc1ccc(N(Cc2ccc(OC)cc2)S(=O)(=O)c2cccn3c(C)nnc23)cc1,6.54
2,COC(=O)c1ccccc1NC(=O)Cn1nc2c(Oc3ccc(C)cc3)nccn2c1=O,2.12
3,CCc1nnc2ccc(S(=O)(=O)N(Cc3cccc(OC)c3)c3cccc(F)c3)cn12,10.63
4,COC(=O)c1ccc(NC(=O)Cn2nc3c4sc(N5CCCC5)nc4ncn3c2=O)cc1,-7.74
5,Cc1cccc(Oc2nc3ccccc3n3c(=O)n(CC(=O)Nc4ccc5c(c4)OCCO5)nc23)c1C,14.16
6,CCOc1ccc(-n2ccn3c(SC(C)C(=O)Nc4cc(OC)cc(OC)c4)nnc3c2=O)cc1 (stereo not given),7.45
7,Cc1cc(C)cc(Nc2nc(C)cc3nn(CC(=O)Nc4ccc(Cl)cc4)c(=O)n23)c1,13.53
8,COc1cccc(Oc2nccn3c(=O)n(CC(=O)Nc4ccc(OC)c(OC)c4)nc23)c1,7.97
9,CCc1ccc(N(Cc2ccc(Cl)cc2)S(=O)(=O)c2cccn3c(C)nnc23)cc1,-1.79
10,Cc1ccc(-c2ccc3nn(CC(=O)Nc4c(C)cccc4C)c(=O)n3n2)cc1C,-0.65
11,CCCCN(CC)c1ccc2nnc(CCc3nc(-c4ccc5c(c4)OCO5)no3)n2n1,3.82
12,Cc1ccc(CNC(=O)Cn2nc3c(Sc4cccc(F)c4)nccn3c2=O)cc1,-2.32
13,Cc1cc2nn(CC(=O)Nc3cc(F)ccc3C)c(=O)n2c(Nc2ccc(C)c(F)c2)n1,11.43
14,Cc1nnc2c(=O)n(CC(=O)Nc3ccc(Cl)cc3)c3ccccc3n12,4.43
15,COc1cc(NC(=O)Cn2nc3c(Sc4cccc(F)c4)nccn3c2=O)cc(OC)c1,4.9
16,CCC(Sc1nnc2c(=O)n(-c3cccc(OC)c3)ccn12)C(=O)Nc1ccccc1C (stereo not given),4.33
17,COc1ccc(NC(=O)Cn2nc3c4cc(-c5ccc(C)cc5)nn4ccn3c2=O)cc1,-1.42
18,Cc1ccc(Oc2nccn3c(=O)n(CC(=O)NCc4ccccc4Cl)nc23)cc1,6.19
19,O=C(Cn1nc2nc(Nc3ccc(F)cc3)ccn2c1=O)N1CCOCC1,14.5
20,COc1cccc(Sc2nc3ccccc3n3c(=O)n(CC(=O)Nc4ccc(C)cc4)nc23)c1,9.1
21,O=C(Cn1nc2ccc(-c3ccc(Cl)cc3)nn2c1=O)Nc1ccccc1,1.21
22,COc1cccc(CNC(=O)CSc2nnc3c4cc(-c5cc(C)ccc5C)nn4ccn23)c1OC,10.97
23,COc1ccc(N(Cc2cccc(OC)c2)S(=O)(=O)c2ccc3nnc(C)n3c2)cc1,9.44
24,CCOC(=O)c1ccccc1NC(=O)Cn1nc2c(Oc3ccccc3)nccn2c1=O,14.49
25,COc1ccc(CNC(=O)CSc2nnc3c4cc(-c5ccc(C)cc5)nn4ccn23)cc1OC,9.92
